Experimental data published in PubChem BioAssay (NCATS).
Records with an inconclusive call do not appear. Activity calls are given as the source filed them. The call rests on the fitted dose curve; in most records, active means well fitted curve in the direction sought with a large enough effect; inconclusive means small, poorly fitted or top-dose-only effect, or another doubt; inactive means no such curve, though single readings can be large; an effect the other way counts as inactive or inconclusive.

How the values were obtained:
[1] = HEK-293 Cancer Cell Toxicity qHTS against the NCATS CANVASS Library (AID 1347355); further: series mostly up to about 46 µM; nearly all actives have a fitted effect of over 65% in size
How it was run: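 Cells at 1000/well were given compound 4 h after plating in an 11-point series. Viability was read by CellTiter-Glo luminescence after 72 h at 37 degrees C.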

[2] = HPAF-II 24hr Apoptosis Induction qHTS against the NCATS CANVASS Library (AID 1347356)
How it was run: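 HPAF-II cells (500/well) exposed to compounds in 11-point series for 24 h at 37 degrees C; caspase-3/7 activity read by Caspase-Glo luminescence after 15 min at room temperature. Doxorubicin titration as control.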

[3] = HEK293 18hr Apoptosis Induction qHTS against the NCATS CANVASS Library (AID 1347357)
Text: (§1) Natural products and their derivatives continue to be wellsprings of nascent therapeutic potential. However, many laboratories have limited resources for biological evaluation, leaving their previously isolated or synthesized compounds largely or completely untested. To address this issue, the Canvass library of natural products was assembled (https://tripod.nih.gov/canvass), in collaboration with academic and industry researchers, for quantitative high-throughput screening (qHTS) across a diverse set of cell-based and biochemical assays. The pure (>85% purity by liquid chromatography/mass spectrometry [LC/MS]) Canvass library of 346 natural products were submitted by 45 academic laboratories and companies around the world. […] The library was formatted into 1536-well plates and evaluated in 50 qHTS (in an 11-pnt concentration series) bioassays with broad scope of disease-relevant mechanisms. The resulting data set from 50 different assays was then systematically analyzed to identify overall trends and specific natural products with interesting biological activities. […] The luminescence is proportional to the amount of caspase activity in the assay reaction. […]
(§2) Cancer Cell Apoptosis Assay 1. […] Luminescence signal was acquired via the ViewLux plate reader (PerkinElmer) using a clear filter, 20 second exposure and 2x binning settings.

[4] = HPAF-II 12hr Apoptosis Induction qHTS against the NCATS CANVASS Library (AID 1347358)
How it was run: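 HPAF-II cells, 500/well in DMEM + 10% FBS, exposed 12 hours at 37 degrees C to compound (11-point). Caspase-Glo 3/7 added for 15 min at room temperature; luminescence reflects caspase-3/7 activity.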

[5] = HEK293 24hr Apoptosis Induction qHTS against the NCATS CANVASS Library (AID 1347359)
How it was run: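 Caspase-3/7 activation measured as luminescence from the DEVD-based Caspase-Glo reagent, 15 min at room temperature, following 24-hour compound treatment of HEK293 cells.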

[6] = HPAF-II 18hr Apoptosis Induction qHTS against the NCATS CANVASS Library (AID 1347360)
Text: as §1, §2

[7] = HEK293 12hr Apoptosis Induction qHTS against the NCATS CANVASS Library (AID 1347361)
How it was run: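 Apoptosis in HEK293 was scored as caspase-3/7 luminescence following 12 h treatment with a compound concentration series in qHTS format.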

[8] = test system: NAD(P)H diaphorase (Clostridium kluyveri); assay: Diaphorse counterscreen qHTS: Assay Interference Panel against the NCATS CANVASS Library (AID 1347362)
How it was run: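 Counterscreen for coupling-enzyme interference: resorufin fluorescence from resazurin/NADH turnover, read after 5 min at room temperature. Compounds were tested over an 11-point series after 15 min dark preincubation with diaphorase in PBS-Tween.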

[9] = molecular target: Luciferin 4-monooxygenase (Photinus pyralis) (UniProt P08659); assay: Firefly luciferase counterscreen qHTS: Assay Interference Panel against the NCATS CANVASS Library (AID 1347363); further: series mostly up to about 57 µM
Luciferin 4-monooxygenase (Photinus pyralis), sequence (P08659 whole entry, looked up): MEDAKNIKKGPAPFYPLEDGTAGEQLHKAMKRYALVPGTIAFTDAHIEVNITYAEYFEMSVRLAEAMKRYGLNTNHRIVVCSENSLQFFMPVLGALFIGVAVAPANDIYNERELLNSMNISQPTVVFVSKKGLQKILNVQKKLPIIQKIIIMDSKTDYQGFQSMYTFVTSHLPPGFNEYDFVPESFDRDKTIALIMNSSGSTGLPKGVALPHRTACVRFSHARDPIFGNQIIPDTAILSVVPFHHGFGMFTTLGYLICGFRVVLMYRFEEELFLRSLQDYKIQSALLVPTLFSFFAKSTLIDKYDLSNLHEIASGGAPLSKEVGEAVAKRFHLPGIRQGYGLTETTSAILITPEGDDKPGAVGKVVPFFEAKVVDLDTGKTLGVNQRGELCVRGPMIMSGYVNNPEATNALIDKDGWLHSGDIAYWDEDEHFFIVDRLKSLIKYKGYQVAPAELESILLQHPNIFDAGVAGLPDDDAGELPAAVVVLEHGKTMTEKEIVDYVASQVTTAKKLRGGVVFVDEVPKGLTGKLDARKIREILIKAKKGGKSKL
How it was run: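 Luminescence inhibition readout: compounds (11-point qHTS) sat 15 min at room temperature with substrate mix (0.013 mM luciferin and ATP), then firefly luciferase was added and signal read 5 min later.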

[10] = KB-3-1 Cancer Cell Toxicity qHTS against the NCATS CANVASS Library (AID 1347366); further: series mostly up to about 46 µM; nearly all actives have a fitted effect of over 75% in size
How it was run: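 Seed KB-3-1 cells at 500/well in DMEM with 10% FBS, add compounds, incubate 72 hr at 37C and 5% CO2, then add CellTiter-Glo and read luminescence after 10 minutes.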

Measured: outcome

NCCc1ccc(O)cc1
inactive: all assays above
